Shown is part of a subset that was picked to be rich in hits.
Cycloheximide cs: Cycloheximide Counterscreen for Small Molecule Inhibitors of Shiga Toxin. 300,000 compounds, 12% hits. cell reporter, cycloheximide protein synthesis inhibition counterscreen. AID 2314, 2010. max response, %; in the data active means max response mostly above about 13%, no sharp cut-off; inactive means mostly below about 14%; further: read at 38.3 µM for the half of the compounds with a filed dose
Shiga inhibitor: A qHTS for Small Molecule Inhibitors of Shiga Toxin | Vero cells, Shiga toxin protein synthesis inhibition reporter | inhibition, % at 38.7 µM | 290,000 compounds, 9.2% hits; in the data active means inhibition mostly above about 28%, no sharp cut-off; inactive means mostly below about 43%
NS1 function inh: qHTS Assay for Inhibitors of Influenza NS1 Protein Function. Potency, µM (series often up to 46.1 µM). 270,000 compounds, 0.4% hits. AID 2326, 2010; calls by dose curve; further: actives are rising curves; nearly all actives have a fitted effect of over 50% in size
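Growth recovery, yeast-based: influenza A NS1 expressed in S. cerevisiae causes slow growth, and suppressors are detected by OD600. The parent strain without NS1 is used as positive control.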
SARS PLP yeast: qHTS of Yeast-based Assay for SARS-CoV PLP; S. cerevisiae expressing SARS-CoV PLpro, growth rescue; Potency, µM (top dose mostly 32.9 µM), usual class: activators; 330,000 compounds, 0.19% hits; calls by dose curve; further: nearly all actives have a fitted effect of over 55% in size
LmPK inh: qHTS Assay for Inhibitors of Leishmania Mexicana Pyruvate Kinase (LmPK); Q27686; purified LmPK, Kinase-Glo ATP luminescence, 1 h; Potency, µM (titrated, usually from 57.5 µM), most hits filed as inhibitors; 290,000 compounds, 0.37% hits; AID 1721, 2009
Target sequence (Q27686 whole entry, looked up): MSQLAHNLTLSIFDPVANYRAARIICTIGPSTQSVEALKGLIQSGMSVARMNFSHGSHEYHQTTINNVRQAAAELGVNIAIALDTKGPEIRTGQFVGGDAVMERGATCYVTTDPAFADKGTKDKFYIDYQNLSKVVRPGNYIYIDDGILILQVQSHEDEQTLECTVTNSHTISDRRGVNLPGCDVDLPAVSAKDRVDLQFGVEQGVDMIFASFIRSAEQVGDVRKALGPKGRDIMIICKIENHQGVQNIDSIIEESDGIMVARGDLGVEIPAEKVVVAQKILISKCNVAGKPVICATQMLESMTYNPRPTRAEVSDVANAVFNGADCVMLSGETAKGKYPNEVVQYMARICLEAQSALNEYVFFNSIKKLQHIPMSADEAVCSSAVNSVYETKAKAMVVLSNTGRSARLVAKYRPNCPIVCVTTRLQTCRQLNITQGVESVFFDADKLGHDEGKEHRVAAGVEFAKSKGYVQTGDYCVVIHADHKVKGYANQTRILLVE
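qHTS format; LmPK 0.1 nM; substrates PEP 0.5 mM and ADP 0.1 mM. One-hour room-temperature incubation, then coupled luciferase luminescence; 0.5 nM enzyme wells mark activation.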
TbPYK inhibitor: qHTS of Trypanosoma Brucei Inhibitors; pyruvate kinase (Trypanosoma brucei), Q57TT1; TbPYK enzyme, Kinase-Glo Plus ATP luminescence, 45 min; Potency, µM (highest dose often 76.8 µM), usual class: inhibitors; 410,000 compounds, 0.12% hits; AID 624173, 2012; further: nearly all actives have a fitted effect of over 50% in size
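Quantitative HTS: titrated library compounds versus trypanosomal pyruvate kinase in TEA buffer (pH 7.2) containing KCl, MgCl2, BSA and Tween-20. Reactions were initiated with ADP, 130 uM final. Kinase-Glo Plus luminescence was read after 45 min at RT.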
Hits are given with their value; n = inactive; u = inconclusive; x = not tested or not shown; + = active, no number; [ ] = remark or other dose. Unless noted, the call rests on the fitted dose curve; in most records, active means well fitted curve in the direction sought with a large enough effect; inconclusive means small, poorly fitted or top-dose-only effect, or another doubt; inactive means no such curve, though single readings can be large; an effect the other way counts as inactive or inconclusive.

SMILES	Cycloheximide cs	Shiga inhibitor	NS1 function inh	SARS PLP yeast	LmPK inh	TbPYK inhibitor
O=C(O)c1ccc(N=NN2CCCCC2)cc1	53.3	n	n	u	n	n
Clc1ccc(SCc2nc3ccccc3[nH]2)cc1	49	+	n	n	n	n
O=C(COC(=O)Cc1ccccc1F)Nc1ccc(SC(F)F)cc1	n	n	n	n	n	n
CCN(CC)c1ccc(NC(=O)CN(C)S(=O)(=O)c2cccc3nsnc23)c(C)c1	x	x	x	x	x	n
O=S1(=O)CC(N2CC=CC2)CN1Cc1cn(Cc2cccc(Cl)c2)nn1 (centres undefined)	x	x	x	x	x	n
Cn1c(/C=C/c2ccc(Br)cc2)nc2ccccc2c1=O	30	n	n	n	n	n
CC(C)(C)OC(=O)n1cc(CCO)c2ccccc21	x	x	x	n	x	n
Cc1cc(N2CCC(C)CC2)n2ncc(-c3ccccc3)c2n1	44.0	131.6	n	n	n	n
COC(=O)c1ccc(-n2c(C)cc(C(=O)CSc3ccc(NC(C)=O)cc3)c2C)cc1	n	n	n	n	n	n
COc1cc(C(=O)Nc2nc(C)c(Cc3ccc4c(c3)OCO4)s2)cc(OC)c1OC	n	n	u	n	n	n
COc1ccc2oc(-c3ccc(C)c(NC(=O)Cc4ccc(Cl)cc4)c3)nc2c1	x	x	x	x	x	n
N/C(CS(=O)(=O)c1ccccn1)=N\OC(=O)c1ccc(Cl)cc1	26.4	n	n	n	n	n
O=C(CSCc1cccc(Cl)c1)N/N=C/c1ccc(OCC(=O)N2CCCCC2)cc1	13.0	n	n	n	n	n
Cc1cccc(N2CCN(C3CCCCC3NS(=O)(=O)c3ccccc3)CC2C)c1 (centres undefined)	n	n	n	n	n	n
COc1ccc(C2/C=C\CN(C(=O)Nc3ccccc3)CC(=O)N2Cc2ccc(F)cc2)cc1 (centres undefined)	n	n	n	n	n	n
Cc1[nH]c2ccccc2c1C(=O)CSC(=S)N(C)C	29.8	73.8	n	n	n	n
Cc1ccc(C2=NNC3(CCOC(C)(C)C3)S2)cc1 (centres undefined)	37	54	n	n	n	n
Cn1c(N/N=C/c2cccs2)cc(=O)n(C)c1=O	21	n	n	n	n	n
CCOc1ccc(NC(=O)CN(c2ccc(C)cc2)S(=O)(=O)c2cccs2)cc1	x	x	x	x	x	n
COc1cc(/C=N/Nc2ccccc2)ccc1O	n	n	n	n	n	n
Cc1cc(NC(=O)CCl)n(-c2nc3ccccc3s2)n1	n	n	x	n	n	n
COc1ccc(NC(=O)n2ncc3cc(Cl)ccc32)cc1OC	47	56	n	n	n	n
CC(=O)/C=C/c1ccc2ccccc2n1	22.4	n	n	n	n	n
O=C(Oc1ccc(-c2cnc3ccccc3n2)cc1)c1ccc(Br)o1	n	n	n	n	n	n
CC(C)C[C@@H]1CC2=C(C(=O)OC(C)(C)O2)[C@H](CCc2ccccc2)O1	x	x	x	x	x	n
SMILES	Cycloheximide cs	Shiga inhibitor	NS1 function inh	SARS PLP yeast	LmPK inh	TbPYK inhibitor
O=C(CSc1nnnn1-c1ccc2c(c1)OCO2)NCc1cccs1	27	+	n	n	n	n
CCOC(=O)N1CCN(C(=O)C2CCN(c3nnc(-n4cccc4)s3)CC2)CC1	n	n	n	n	n	n
COCc1cc(C)nc(OCC(=O)N/N=C/c2ccc(OC)c(OC)c2)c1C#N	n	n	n	n	n	n
CCOc1cccc(CN2CCC(Oc3ccc(C(=O)NCc4ccccn4)cc3)CC2)c1	n	n	n	n	n	n
COc1ccccc1NC(=O)CN1CCN(CC(=O)Nc2ccc(F)cc2F)CC1	32.2	92.1	n	n	n	n
Cc1nn(-c2ccccc2)c(C)c1/C=N/NC(=O)c1cc(-c2ccccc2)n[nH]1	n	n	n	n	n	n
COc1ccc2cc(CNc3ccc(C)cc3)c(=O)n(CC(=O)Nc3ccc(C)cc3Cl)c2c1	x	x	x	x	x	n
O=C(Nc1ccc2c(c1)OCO2)c1ccc(Br)c(S(=O)(=O)N2CCCC2)c1	28	61	n	n	n	n
Cc1c(C)c(C)c(C(=O)c2ccc(NC(=O)c3ccccc3C(=O)O)cc2)c(C)c1C	n	n	n	n	n	n
O=C(O)c1ccc(S(=O)(=O)N2CCCc3ccccc32)cc1	n	n	n	n	n	n
CCOC(=O)C(O)C1CCc2c([nH]c3ccc(C)cc23)C1=O (centres undefined)	25	n	n	n	n	n
Cc1nn(-c2ccccc2)c(Cl)c1/C=N/O	n	n	n	n	n	n
CCOC(=O)c1ccc2c(c1)N(CC(=O)Nc1ccc(C)cc1C)C(=O)c1ccccc1S2	x	x	x	x	x	n
O=C1OC(c2cccs2)=N/C1=C/c1ccc(-c2cccc(C(=O)O)c2)o1	25.7	n	n	n	n	n
COc1ccc(C(=O)N=c2sc3cc(Cl)ccc3n2C)cc1	x	x	x	x	x	n
O=C(c1ccc(NS(=O)(=O)c2ccc(F)cc2)cc1)N1CCCCCC1	x	x	x	n	x	n
CCC(Sc1nc2ncccc2o1)C(=O)Nc1ccc(OC)c(OC)c1 (centres undefined)	x	x	x	x	x	n
COc1ccc(CCNC(=O)CSc2nn(-c3ccccc3)c(=S)s2)cc1OC	n	n	n	n	n	n
CCc1ccc(OCCCC(=O)Nc2nccs2)cc1	29	53	n	n	n	n
O=C(Nc1ccc2c(c1)OCO2)c1cccc(S(=O)(=O)N2CCOCC2)c1	x	x	x	x	x	n
CCCCCCN1CC(O)=C(c2ccccc2)C1=N	n	n	n	n	n	n
CCN(CC)S(=O)(=O)c1cccc(-c2n[nH]c(=S)n2Cc2ccccc2)c1	n	n	x	n	n	5.62µM
CC1CCCC(NC(=O)Cn2cc(C(F)(F)F)cc(Cl)c2=O)C1C (centres undefined)	x	x	x	n	x	n
O=C(CCc1c[nH]c2ccccc12)N1CCCCCCC1	n	n	n	n	n	n
Fc1ccc(C2=NNC(=NCc3ccccc3)SC2)cc1F	34	64	x	n	n	u
SMILES	Cycloheximide cs	Shiga inhibitor	NS1 function inh	SARS PLP yeast	LmPK inh	TbPYK inhibitor
O=C(NC1CC(=O)N(c2ccccc2)C1)N1CCN(C(=O)c2ccco2)CC1 (centres undefined)	x	x	x	n	x	n
Cc1ccc(C(=O)Nc2ccsc2C(=O)O)cc1	38.8	51.5	n	n	n	n
CCOc1ccc2oc(C(=O)OCC(=O)NCC3CCCO3)c(C)c2c1 (centres undefined)	x	x	x	n	x	n
O=C1NC(Cc2ccc(O)cc2)c2nc3ccccc3c(=O)n2-c2ncccc21 (centres undefined)	x	x	x	x	x	n
CCOCCCNC1=C(Cl)C(=O)c2ccccc2C1=O	36.0	72.0	n	n	u	u
O=C(O)c1ccc2nc(-c3cc4cccc(O)c4oc3=O)[nH]c2c1	x	x	x	n	x	20µM
COc1cc(C)ccc1OCCCOc1ccccc1Cl	51.1	92.8	n	n	n	n
Cc1ccc(S(=O)(=O)NNC(=O)Nc2ccccc2F)c(C)c1	n	n	n	n	n	n

Source: PubChem BioAssay (National Center for Advancing Translational Sciences (NCATS))
